Experimental data taken from article PMC9911399, “Two distinct binding modes provide the RNA-binding protein RbFox with extraordinary sequence specificity”.
Numbering of substitutions follows the chain as printed; changes in the protein carry UniProt numbers. Whole data set: some 16,000 sequences, median “ka relative to ugcaugu” near 0.0091, cut for the highest 2% near 0.032. The sample as a whole holds a higher share of the highest values than the screen did.

T1: RBFOX1 RRM (Homo sapiens, UniProt Q9NWB1 109-208)
T1 sequence: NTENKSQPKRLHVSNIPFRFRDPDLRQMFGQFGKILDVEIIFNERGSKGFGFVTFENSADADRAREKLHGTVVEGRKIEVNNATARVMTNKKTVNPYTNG

B1: AUGGUGU (DNA:RNA)
RNA: GGGAGACCGGAAUUCAGAUUGUCCAUGGUGUUUAAAUCCCGUCGUAGCCACCA
DNA 1: CAATCTGAATTCCGGTCTCCC
DNA 2: TGGTGGCTACGACGGGATT
B2: CAUGUGU (DNA:RNA)
RNA: B1 RNA with A25C, U26A, G27U
DNA 1: CAATCTGAATTCCGGTCTCCC
DNA 2: TGGTGGCTACGACGGGATT
B3: AGAAGGC (DNA:RNA)
RNA: B1 RNA with U26G, G27A, G28A, U29G, U31C
DNA 1: CAATCTGAATTCCGGTCTCCC
DNA 2: TGGTGGCTACGACGGGATT
B4: GAAUGAG (DNA:RNA)
RNA: GGGAGACCGGAAUUCAGAUUGUCCGAAUGAGUUAAAUCCCGUCGUAGCCACCA
DNA 1: CAATCTGAATTCCGGTCTCCC
DNA 2: TGGTGGCTACGACGGGATT
B5: GCGUCGU (DNA:RNA)
RNA: B1 RNA with A25G, U26C, G28U, U29C
DNA 1: CAATCTGAATTCCGGTCTCCC
DNA 2: TGGTGGCTACGACGGGATT
B6: AUGCCGG (DNA:RNA)
RNA: B1 RNA with G28C, U29C, U31G
DNA 1: CAATCTGAATTCCGGTCTCCC
DNA 2: TGGTGGCTACGACGGGATT
B7: AGCGCGG (DNA:RNA)
RNA: B1 RNA with U26G, G27C, U29C, U31G
DNA 1: CAATCTGAATTCCGGTCTCCC
DNA 2: TGGTGGCTACGACGGGATT
B8: AGAACUA (DNA:RNA)
RNA: B1 RNA with U26G, G27A, G28A, U29C, G30U, U31A
DNA 1: CAATCTGAATTCCGGTCTCCC
DNA 2: TGGTGGCTACGACGGGATT
B9: UGCCUGA (DNA:RNA)
RNA: B1 RNA with A25U, U26G, G27C, G28C, U31A
DNA 1: CAATCTGAATTCCGGTCTCCC
DNA 2: TGGTGGCTACGACGGGATT
B10: UGAUUGA (DNA:RNA)
RNA: B1 RNA with A25U, U26G, G27A, G28U, U31A
DNA 1: CAATCTGAATTCCGGTCTCCC
DNA 2: TGGTGGCTACGACGGGATT
B11: UGCCUGC (DNA:RNA)
RNA: B1 RNA with A25U, U26G, G27C, G28C, U31C
DNA 1: CAATCTGAATTCCGGTCTCCC
DNA 2: TGGTGGCTACGACGGGATT
B12: UGCCUCG (DNA:RNA)
RNA: B1 RNA with A25U, U26G, G27C, G28C, G30C, U31G
DNA 1: CAATCTGAATTCCGGTCTCCC
DNA 2: TGGTGGCTACGACGGGATT
B13: UGUUUGG (DNA:RNA)
RNA: B1 RNA with A25U, U26G, G27U, G28U, U31G
DNA 1: CAATCTGAATTCCGGTCTCCC
DNA 2: TGGTGGCTACGACGGGATT
B14: UGGUUUG (DNA:RNA)
RNA: B1 RNA with A25U, U26G, G28U, G30U, U31G
DNA 1: CAATCTGAATTCCGGTCTCCC
DNA 2: TGGTGGCTACGACGGGATT
B15: UGAUUAA (DNA:RNA)
RNA: B4 RNA with G25U, A26G, G29U, G31A
DNA 1: CAATCTGAATTCCGGTCTCCC
DNA 2: TGGTGGCTACGACGGGATT
B16: UGAUCCG (DNA:RNA)
RNA: B4 RNA with G25U, A26G, G29C, A30C
DNA 1: CAATCTGAATTCCGGTCTCCC
DNA 2: TGGTGGCTACGACGGGATT
B17: UGAUCGA (DNA:RNA)
RNA: B4 RNA with G25U, A26G, G29C, A30G, G31A
DNA 1: CAATCTGAATTCCGGTCTCCC
DNA 2: TGGTGGCTACGACGGGATT
B18: UGGUUGU (DNA:RNA)
RNA: B1 RNA with A25U, U26G, G28U
DNA 1: CAATCTGAATTCCGGTCTCCC
DNA 2: TGGTGGCTACGACGGGATT
B19: CGAUCGA (DNA:RNA)
RNA: B4 RNA with G25C, A26G, G29C, A30G, G31A
DNA 1: CAATCTGAATTCCGGTCTCCC
DNA 2: TGGTGGCTACGACGGGATT
B20: UGCCCGC (DNA:RNA)
RNA: B1 RNA with A25U, U26G, G27C, G28C, U29C, U31C
DNA 1: CAATCTGAATTCCGGTCTCCC
DNA 2: TGGTGGCTACGACGGGATT

The binders below were run against T1, RBFOX1 RRM (assay: EMSA; HiTS-Eq, 1 nM pool, 10 min; buffer printed only for the single-RNA assays: 10 mM Tris pH 7.5, 150 mM NaCl, 3.4 mM EDTA, 0.001% NP-40, 30 C). Conditions: tags: His6 N-terminal (pET28a); label: 5' 32P.
Outline: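 Purified RbFox RRM (wild type or mutant) was equilibrated for 10 min in 50 µL with 1 nM of a 5′-radiolabelled pool of RNA with 7 randomized nucleotides, its flanks annealed to DNA oligonucleotides, across increasing protein concentrations. Free RNA was separated by 8% native PAGE, excised, reverse-transcribed, PCR-barcoded and sequenced on an Illumina HiSeq 2500. Relative association constants came from read-count changes of each variant against the control reaction, normalised to the cognate motif.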

In order of rising binding signal:
1. B8  0.00165 KA relative to UGCAUGU
2. B15  0.00933 KA relative to UGCAUGU
3. B3  0.00991 KA relative to UGCAUGU
4. B2  0.0132 KA relative to UGCAUGU
5. B16  0.0149 KA relative to UGCAUGU
6. B1  0.0152 KA relative to UGCAUGU
7. B6  0.0153 KA relative to UGCAUGU
8. B5  0.0171 KA relative to UGCAUGU
9. B7  0.0172 KA relative to UGCAUGU
10. B19  0.0185 KA relative to UGCAUGU
11. B20  0.0206 KA relative to UGCAUGU
12. B12  0.0235 KA relative to UGCAUGU
13. B4  0.0255 KA relative to UGCAUGU
14. B13  0.0271 KA relative to UGCAUGU
15. B10  0.028 KA relative to UGCAUGU
16. B18  0.0314 KA relative to UGCAUGU
17. B17  0.0347 KA relative to UGCAUGU
18. B14  0.0372 KA relative to UGCAUGU
19. B9  0.0398 KA relative to UGCAUGU
20. B11  0.0698 KA relative to UGCAUGU
